The values below come from PubChem BioAssay AID2314 (National Center for Advancing Translational Sciences (NCATS), 2010).

The whole screen tested about 300,000 compounds, of which about 37,000 (12%) were called active. What follows is part of a selection rich in actives, with near analogues and random picks from the rest. Unmarked numbers belong to inactive results. Cut-off read from the data, not from the text of the source: active = max response mostly above about 13% (no sharp cut-off); inactive = mostly below about 14%.

The nature of this assay: Cycloheximide Counterscreen for Small Molecule Inhibitors of Shiga Toxin. Note: read at 38.3 µM for the half of the compounds with a filed dose; 0% is about no effect. Particulars: cell reporter, cycloheximide protein synthesis inhibition counterscreen; hits give high values.
`COc1ccc(S(=O)(=O)N2CCN(c3ccc(F)cc3)CC2)cc1-c1noc(C)n1`: the max response was 10.5%. Consider `Cc1[nH]c(C)c(S(=O)(=O)N2CCC(C)CC2)c1C(=O)N1CCCC1`, for which the max response is -1.96%. `CNC(=O)c1[nH]cnc1C(=O)N[C@@H](CC(C)C)C(=O)OCc1ccccc1`: the max response is 0.929%.

Regarding `CC(C)OC(=O)C(C#N)c1nc2ccccc2nc1N1CCN(Cc2ccccc2)CC1` (stereo not drawn), the max response was -2.37%. As for `CCOC(=O)c1cccc(NC(=O)CN2C(=O)C3CC=CCC3C2=O)c1` (stereo not drawn), the max response was -0.226%. Consider `O=C(CSCc1ccccc1)N1CCc2ccccc21`, for which the max response was 50.5% (active).

As to `CC(Sc1nnc2c(n1)C1CCC2(C)C1(C)C)C(=O)Nc1ccccc1` (stereo not drawn), the max response was -1.8%. For the molecule `COC(=O)c1c(NC(=O)C2CC(C)=C(C)CC2C(=O)O)sc2c1CCCCC2` (stereo not drawn), the max response is -1.42%. Regarding `COc1ccc(N=Nc2c(-c3ccc(OC)cc3)[nH]oc2=O)cc1`, the max response was -1.85%. As for `O=c1cc(Cl)c2ccccc2n1-c1ccccc1`, the max response is -3.75%. With `Cc1cccc(N2C(=O)N3[C@H](c4ccc(F)cc4)[C@@H]4C(=O)N(C5CCCCC5)C(=O)[C@@H]4[C@]3(Cc3ccccc3)C2=O)c1`, the max response was 1.33%. As to `OC(COc1ccc2ccccc2c1)Cn1cncn1` (stereo not drawn), the max response was 8.69%.

Regarding `CCN(CC)CCCSc1nc2ccccc2s1`, the max response was 36% (active). `CC(C)NS(=O)(=O)c1ccc(NC(=O)C2CCCCC2)cc1`: the max response is -0.865%. For the molecule `COc1cccc(-n2c(SCC(=O)c3c[nH]c4ccccc34)nc3ccccc3c2=O)c1`, the max response was -2.32%. Turning to `O=C(NCc1nnc(SCC(=O)N2CCCCCC2)o1)c1ccc(F)cc1`, the max response was -0.334%. Turning to `Nc1ccccc1SC(C[N+](=O)[O-])c1ccccc1` (stereo not drawn), the max response is 58.7% (active). In the case of `COc1ccc(CC(=O)Nc2sc(Cc3ccccc3)c(C)c2C(N)=O)cc1`, the max response is -4.58%.

Consider `CCc1nc(SCC(=O)NNC(=O)c2ccc(C)cc2)c2ccccc2n1`, for which the max response was -3.44%. As for `CCCCC(=O)Nc1nnc(S(=O)(=O)N(C)Cc2ccco2)s1`, the figure is 12%. `COc1ccc(CCNC(=O)CCc2cn(C)c3ccccc23)c(OC)c1`: the max response is 0.538%. In the case of `Cc1cccc(N(CC(=O)Nc2ccc(-c3nc4ccc(C)cc4s3)cc2)S(C)(=O)=O)c1`, the max response is 43% (active). On to `CCSc1nc(C)c(CCOc2cccc(C)c2)c(=O)[nH]1`, for which the max response was 1.14%.

`CC(=O)Nc1ccc(NC(=O)CCCNC(=O)c2ccc(Cl)cc2)cc1`: the max response was -0.304%. For `CCc1ccc(CN(C)C(=O)C2CCC(=O)N(Cc3cccc(OC)c3)C2)nc1` (stereo not drawn) the value was 4.36%; for `COc1ccc(OC)c(C(O)c2nc3ccccc3n2C)c1` (stereo not drawn), -2.03%; for `Cc1ccc(NC(=O)NC2CCCCC2)cc1S(=O)(=O)N1CCOCC1`, -2.12%. Consider `Cn1c(=O)c2c(nc(Br)n2CCSc2nc3ccccc3o2)n(C)c1=O`, for which the max response is -1.28%. Consider `Cc1ccc(NC(=O)N2CCSc3ccccc32)cc1`, for which the max response is 21.8% (active). For the molecule `Cn1cncc1COC(=O)c1ccc(Cl)cc1`, the max response was 5.18%. For `Cc1cccn2c(=O)c3cc(C(=O)NC4CCCCC4)sc3nc12`, the max response is 7.47%. As for `COC(=O)c1cccc(C(=O)N2CCCC(Nc3ccc4c(c3)OCCO4)C2)c1` (stereo not drawn), the max response was -1.68%.

For `CCC(C(=O)NCc1cccnc1)n1nc(C)c2sc3ccccc3c2c1=O` (stereo not drawn), the max response was -10.2%. In the case of `Cc1c(C2=CCN(S(=O)(=O)c3ccc(Cl)cc3)CC2)c2ccccc2n1C`, the max response was -3.88%. Consider `CN(C(=O)CCN1C(=O)/C(=C/c2ccccc2F)SC1=S)C1CCS(=O)(=O)C1` (stereo not drawn), for which the max response was 4.42%. With `CCCC(=O)Nc1nnc(-c2ccccc2)o1`, the max response is -3.55%. Take `N#Cc1ccc(S(=O)(=O)NCC(=O)OCC(=O)NCCc2ccccc2)cc1`: the max response is 1.22%. Consider `COc1cc(/C(=C/c2ccccc2)c2ccccc2)c2c(c1)oc1ccccc12`, for which the max response is -1.79%. For `COC(=O)CN1C(=O)[C@H]2[C@@H](/C=C/c3ccccc3)N3C(=O)CN(Cc4ccccc4)C(=O)[C@@]3(Cc3ccccc3)[C@H]2C1=O` the value was -3.52%; for `NS(=O)(=O)c1ccc(NC(=O)COC(=O)c2cc3ccccc3oc2=O)cc1`, 10.3% (active). Take `CNC(=O)c1csc(-c2ccccc2)n1`: the max response is 13.6% (active). For `CCN(c1cccc(C)c1)S(=O)(=O)c1ccc(-c2coc(C)n2)cc1`, the max response was -4.01%. In the case of `COc1cc(Cl)c(C)cc1NC(=O)CSc1nnc(-c2ccco2)n1CC(C)C`, the max response is -3.52%. As for `O=C(OCc1nc2ccccc2[nH]1)C1CCCCC1`, the figure is 16.3% (active); as for `Cc1cc(C(C)(C)C)oc1C(=O)N(CC(=O)NC1CCCC1)Cc1ccc(Cl)cc1`, 2.13%; as for `COc1ccc(N(CC(=O)Nc2cc(OC)cc(OC)c2)S(=O)(=O)c2c(C)n[nH]c2C)cc1`, -1.21%. For `COc1ccc(-n2c(=O)[nH]c3cc(C(=O)NCCc4ccc(OC)c(OC)c4)ccc3c2=O)c(OC)c1`, the max response was 0.206%.

Turning to `CCCCCCCC(=O)NC(Nc1ccccc1OC)C(Cl)(Cl)Cl` (stereo not drawn), the max response is 1.89%.

As to `COc1ccccc1NC(=S)N1CCN(c2ccc(F)cc2)CC1`, the max response was -1.91%. In the case of `CC1CCC2CCCCC2N1C(=O)c1cc([N+](=O)[O-])cc([N+](=O)[O-])c1` (stereo not drawn), the max response was 10.4%. As for `COc1ccc(Cc2nnc(NC(=O)c3ccc(OC)cc3OC)s2)cc1`, the figure is 31.5% (active); as for `O=C(NCC1CCCO1)c1ccccc1-c1nc(-c2ccccc2Cl)no1` (stereo not drawn), 27.4% (active); as for `Cc1cccc([C@@H]2[C@@H]3C(=O)N(Cc4ccccc4)C(=O)[C@@H]3[C@]3(C)C(=O)N(c4ccc(Br)cc4)C(=O)N23)c1`, 7.73%. On to `NC(=O)N1CCc2ccccc21`, for which the max response is -6.54%. Consider `CC(OC(=O)c1ccccc1OCc1ccc(Cl)cc1)C(N)=O` (stereo not drawn), for which the max response is 2.27%.

In the case of `Cc1c(C(=O)NC2CCCCC2)oc2ccccc12`, the max response is 39.2% (active). For the molecule `CC(C)(C)c1ccc(C(=O)NCCC(=O)NCc2ccco2)cc1`, the max response is 6.14%.

Consider `Nc1ccc(C(=O)Nc2ccccc2N)cc1`, for which the max response was 5.95%.

Turning to `CCCC(=O)N1c2ccccc2NC2=C(C(=O)CCC2)C1c1ccc(F)cc1` (stereo not drawn), the max response is -1.45%.

As for `O=C(N/C(=C/c1ccc(Cl)cc1)C(=O)N1CCCCC1)c1ccco1`, the max response was -0.943%.

On to `CC(C)(C)NC(=O)NC(=O)COC(=O)Cc1ccc(Cl)cc1Cl`, for which the max response was 2.66%. Take `Cc1ccc(C2Nc3cccc4cccc(c34)N2)cc1`: the max response was 2.47%. As to `CCOC(=O)c1nnn(-c2nonc2-n2cccc2)c1CN1CCC(C(=O)OCC)CC1`, the max response was -2.67%. For `OCCNCCOc1ccc(Cl)c(Cl)c1`, the max response is -2.06%. Consider `Cc1nn(Cc2ccccc2Cl)c(Cl)c1C(=O)OC(C(=O)NC(N)=O)C(C)C` (stereo not drawn), for which the max response was -4.81%. Take `COc1ccccc1CN1CCN(Cc2cc(OC)c(OC)cc2OC)CC1`: the max response is 3.57%. Take `COc1ccccc1CSc1ncc(-c2ccc([N+](=O)[O-])cc2)[nH]1`: the max response is 29.2% (active). With `O=C(CCc1nc2ccccc2c(=O)[nH]1)OCC(=O)c1cccc(Cl)c1`, the max response was -1.24%. As for `COc1cccc(NCCC(=O)c2cccc([N+](=O)[O-])c2)c1`, the figure is 34.7% (active); as for `CC1CCCN(CC(=O)Nc2cc(Cl)ccc2Oc2ccccc2)C1` (stereo not drawn), 8.16%; as for `O=C(NC1CCC(O)CC1)c1ccccc1OCc1ccc(F)cc1` (stereo not drawn), -3.74%.

As for `O=C1NC(c2ccccc2)Oc2ccccc21` (stereo not drawn), the max response is -1.34%. As for `Cc1cc(O)cc(O)c1C(=O)Cc1cnn(-c2ccccc2)c1`, the figure is 14%; as for `O=C(COC(=O)/C=C/c1nc2ccccc2s1)Nc1ccccc1Oc1ccccc1`, -1.69%; as for `CC(C)(C)c1ccc(OC2=CS(=O)(=O)c3ccccc32)cc1`, 81.1% (active). Consider `CC(=O)CCS(=O)(=O)c1ccc(C)c(C)c1`, for which the max response was 27.6% (active).

As to `CN(Cc1ccccc1)C(=O)COC(=O)c1ccccc1Nc1ccccc1`, the max response was -1.45%. In the case of `COc1cccc(Oc2ccc(N)cc2)c1`, the max response is 19.4% (active). As for `CCOCCCNC(=O)C1(O)c2cc(Br)ccc2NC(=O)N1c1ccc(C)c(C)c1` (stereo not drawn), the figure is -2.74%. For the molecule `Cc1cnc(C(=O)Oc2cccc(Cl)c2Cl)cn1`, the max response was -2.93%.

Regarding `COc1ccc(/C=C2\SC(=S)N(CC(=O)NNC(=O)c3ccncc3)C2=O)cc1`, the max response was 5.86%.

Turning to `COc1ccc(C)cc1-n1nnnc1SCc1nc2ccccc2c(=O)[nH]1`, the max response is 10.3%.

As to `COc1ccc(C(=O)NCCCN2CCOCC2)cc1Br`, the max response was 0.527%. For `CN(C(=O)CSc1nc(C2CC2)nc2ccccc12)c1nc(-c2ccccc2)cs1` the value was 4.58%; for `Cc1onc(-c2ccccc2)c1C(=O)Nc1ccccc1C#N`, 3.86%. For the molecule `Cc1ccc(NS(=O)(=O)c2ccc(-c3coc(C)n3)cc2)c(C)c1`, the max response is 4.71%.

With `COc1cccc(CNC(=O)CCCC(=O)Nc2cccc([N+](=O)[O-])c2)c1`, the max response is -3.22%. For `CC(=O)Nc1ccc(NC(=O)c2ccc3c(c2)C(=O)N(c2ccccc2C)C3=O)cc1`, the max response was -2.35%.

For the molecule `Fc1cc(F)c2nc(N3CCOCC3)sc2c1`, the max response was 36.9% (active). On to `C[C@H](C(=O)CC(=O)OC(C)(C)C)[C@H](O)c1ccc(C(F)(F)F)cc1`, for which the max response is 1.49%.

Regarding `CCNc1nc(NCC)nc(N/N=C/c2ccc(O)c(OC)c2)n1`, the max response was 7.49%. With `CC(NCCc1ccc(S(N)(=O)=O)cc1)C(=O)NCc1ccccc1` (stereo not drawn), the max response was 2.64%. On to `CCOC(=O)c1cc(C)sc1NC(=O)C1CCC1`, for which the max response is 6.29%.
